Test results: PubChem BioAssay (NCATS)
Inconclusive results are not listed. Activity calls are given as the source filed them. Unless noted, the call rests on the fitted dose curve; in most records, active means well fitted curve in the direction sought with a large enough effect; inconclusive means small, poorly fitted or top-dose-only effect, or another doubt; inactive means no such curve, though single readings can be large; an effect the other way counts as inactive or inconclusive.

Experiments:
[1] = qHTS assay for small molecule disruptors of the mitochondrial membrane potential - 1 hr assay (AID 651754; calls by dose curve; further: on the % scale 0 is the no-effect control and ±100 the full control effect; nearly all actives have a fitted effect of over 35% in size)
Method in brief: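 HepG2, 2,000 cells/well, overnight attachment; cpd or DMSO 1 hr, 37C/5% CO2; Mito-MPS dye 30 min, 37C; fluorescence monomer (490/535) and aggregate (540/590).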

[2] = qHTS assay for small molecule disruptors of the mitochondrial membrane potential - 5 hr assay (AID 651755; calls by dose curve; further: on the % scale 0 is the no-effect control and ±100 the full control effect; nearly all actives have a fitted effect of over 40% in size)
Method in brief: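 HepG2 cells (2,000/well), attached overnight, exposed to compound 5 hr at 37C, then Mito-MPS dye 30 min. Fluorescence read for monomers (490/535 nm) and aggregates (540/590 nm).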

[3] = biological target: Tumor necrosis factor (Homo sapiens) (UniProt P01375); assay: qHTS assay to identify small molecules that stimulate Tumor Necrosis Factor-alpha (TNF-alpha) secretion (AID 651757; active means well fitted curve in the direction sought with a large enough effect in the signal ratio; the % refers to the signal ratio; further: 0% is about no effect)
Tumor necrosis factor (Homo sapiens), sequence (P01375 whole entry, looked up): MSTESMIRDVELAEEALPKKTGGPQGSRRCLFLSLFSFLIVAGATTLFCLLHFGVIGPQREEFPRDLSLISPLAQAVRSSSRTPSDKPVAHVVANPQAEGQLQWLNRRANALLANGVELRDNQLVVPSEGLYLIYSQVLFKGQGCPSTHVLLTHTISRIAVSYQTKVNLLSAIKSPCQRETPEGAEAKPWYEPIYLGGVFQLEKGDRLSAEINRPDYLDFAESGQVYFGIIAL
Method in brief: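 Read-out is HTRF, a TR-FRET sandwich of cryptate- and XL665-labeled anti-TNF-alpha antibodies detecting cytokine secreted by THP-1 cells. Cells had been incubated with test compounds at 37 C for 17 hrs beforehand.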

[4] = qHTS assay for environmental chemicals that activate the Aryl hydrocarbon Receptor (AhR) signaling pathway (AID 651777); conditions: 1A2-DRE human hepatoma cells, luciferase, 24 h; activation: hits give high values; further: % of control where 0% means no effect; nearly all actives have a fitted effect of over 15% in size
Method in brief: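 Concentration–response screening used 1,200 1A2-DRE cells per well, 24 hr compound exposure (37 C, 5% CO2), and One-Glo luminescence as the AhR-driven CYP1A2 reporter signal.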

[5] = biological target: Peroxisome proliferator-activated receptor alpha (Homo sapiens) (UniProt Q07869); assay: qHTS assay for small molecule agonists of the peroxisome proliferator-activated receptor alpha (PPARalpha) signaling pathway (AID 651778); conditions: PathHunter PPARalpha complementation, chemiluminescence, 6 h; hits give high values; further: % of control where 0% means no effect
Peroxisome proliferator-activated receptor alpha (Homo sapiens), sequence (Q07869 whole entry, looked up, the tested form may be a part): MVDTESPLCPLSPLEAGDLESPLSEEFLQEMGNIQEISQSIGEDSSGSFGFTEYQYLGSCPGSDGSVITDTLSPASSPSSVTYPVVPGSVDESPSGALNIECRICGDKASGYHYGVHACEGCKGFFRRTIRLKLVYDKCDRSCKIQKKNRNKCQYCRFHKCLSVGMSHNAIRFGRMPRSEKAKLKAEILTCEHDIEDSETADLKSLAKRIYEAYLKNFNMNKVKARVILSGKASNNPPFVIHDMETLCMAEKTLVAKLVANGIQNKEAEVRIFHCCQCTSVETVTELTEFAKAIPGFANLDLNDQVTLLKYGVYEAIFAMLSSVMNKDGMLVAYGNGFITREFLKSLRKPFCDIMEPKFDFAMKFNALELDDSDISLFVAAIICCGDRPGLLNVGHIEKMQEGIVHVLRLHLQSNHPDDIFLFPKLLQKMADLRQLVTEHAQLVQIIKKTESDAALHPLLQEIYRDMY
Method in brief: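 Enzyme-fragment complementation assay in which ligand-bound PPARalpha translocates and forms an active enzyme that generates chemiluminescence. Cells were plated overnight, exposed to compound for 6 hr at 37 C, and then given detection reagent for 60 min at room temperature.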

[6] = biological target: Nuclear receptor ROR-gamma (Homo sapiens) (UniProt P51449); assay: qHTS assay for small molecule antagonists of the retinoid-related orphan receptor gamma (ROR-gamma) signaling pathway (AID 651802);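 further: luciferase reporter luminescence driven by ROR response element; series mostly up to about 92 µM; on the % scale 0 is the no-effect control and ±100 the full control effect; nearly all actives have a fitted effect of over 60% in size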
Nuclear receptor ROR-gamma (Homo sapiens), sequence (P51449 whole entry, looked up): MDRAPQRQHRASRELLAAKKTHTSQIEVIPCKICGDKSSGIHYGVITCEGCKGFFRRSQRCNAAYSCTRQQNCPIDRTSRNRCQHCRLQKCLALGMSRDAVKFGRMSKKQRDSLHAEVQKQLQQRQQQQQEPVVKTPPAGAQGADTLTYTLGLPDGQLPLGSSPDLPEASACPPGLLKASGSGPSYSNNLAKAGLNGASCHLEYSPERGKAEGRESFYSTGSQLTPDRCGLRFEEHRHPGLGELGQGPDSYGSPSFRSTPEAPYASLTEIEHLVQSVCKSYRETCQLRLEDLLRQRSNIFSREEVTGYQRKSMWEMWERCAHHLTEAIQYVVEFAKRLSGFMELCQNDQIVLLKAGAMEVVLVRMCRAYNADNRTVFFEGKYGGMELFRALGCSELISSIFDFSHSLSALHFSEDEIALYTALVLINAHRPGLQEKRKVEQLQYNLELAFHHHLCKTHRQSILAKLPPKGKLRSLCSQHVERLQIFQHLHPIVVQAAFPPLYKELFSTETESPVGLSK
Method in brief: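 CHO, TET-inducible ROR + RORE-LUC reporter, 1536-well qHTS. Compound pinned, doxycycline added, 16hr 37C/5% CO2. ONE-Glo, 30 min RT, luminescence; signal drop scored as antagonism.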

[7] = qHTS assay for small molecule agonists of the antioxidant response element (ARE) signaling pathway measured by Nrf2-dependant transcriptional activity (AID 720636; active means well fitted curve in the direction sought with a large enough effect in the repeat runs; an effect the other way counts as inactive or inconclusive;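 further: HepG2 cells with an ARE-driven luciferase reporter; % of control where 0% means no effect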)
Method in brief: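 Attachment 6 hr at 37 C, then compound versus DMSO vehicle for 16 hr in ARE-luc HepG2 cells (1% dialyzed FBS); luminescence recorded 30 min after ONE-Glo addition at room temperature.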

[8] = qHTS assay for small molecule antagonists of the retinoid-related orphan receptor gamma (ROR-gamma) signaling pathway - cell viability counter screen (AID 720652; active means well fitted curve in the direction sought with a large enough effect in the repeat runs; an effect the other way counts as inactive or inconclusive;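 further: series mostly up to about 92 µM; compound exposure lasted 16 hr before ATP read; on the % scale 0 is the no-effect control and ±100 the full control effect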)
Method in brief: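 Luminescence from CellTiter-Glo after 30 min at room temperature reported cellular ATP as the cytotoxicity measure. Cells were the CHO reporter line with doxycycline-induced ROR-gamma expression, exposed to compound for 16 hr at 37 C.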

[9] = qHTS assay for small molecule agonists of the antioxidant response element (ARE) signaling pathway measured by Nrf2-dependant transcriptional activity - cell viability counter screen (AID 720653; active means well fitted curve in the direction sought with a large enough effect in the repeat runs; an effect the other way counts as inactive or inconclusive; further: on the % scale 0 is the no-effect control and ±100 the full control effect); conditions: ARE-bla HepG2 viability, CellTiter-Glo ATP luminescence, 16 h; hits give low values
Method in brief: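 ARE-bla HepG2 cells treated with compounds for 16 h at 37C; this counter screen measures viability as intracellular ATP by CellTiter-Glo luminescence after 30 min at room temperature.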

[10] = qHTS assay for cell viability of HEK293 cells (AID 743288); conditions: ATP luminescence (CellTiter-Glo), 18 h, hits give low values; further: on the % scale 0 is the no-effect control and ±100 the full control effect; nearly all actives have a fitted effect of over 50% in size
Method in brief: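 The Tox21 protocol used parental HEK293 cells treated for 18 h at 37 C with compounds delivered by pintool; ATP-coupled luminescence after 30 min at room temperature gave viability.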

[11] = qHTS assay for cell viability of the p53RE-bla HCT-116 cell line (AID 743292); further: on the % scale 0 is the no-effect control and ±100 the full control effect; nearly all actives have a fitted effect of over 55% in size
Method in brief: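 Compound-exposed HCT-116 (p53RE-bla) cells, 4,000 per well, were kept 16 h at 37 C following a 5 h preincubation. Cell number was estimated from total ATP by CellTiter-Glo luminescence read after 30 min at room temperature.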

[12] = biological target: Nuclear receptor subfamily 1 group I member 2 (Rattus norvegicus) (UniProt Q9R1A7); assay: qHTS assay for small molecule activators of the rat pregnane X receptor (rPXR) signaling pathway (AID 651751; call rule not given here; further: 0% is about no effect); conditions: rPXR reporter cells, luciferase (One-Glo), 24 h
Nuclear receptor subfamily 1 group I member 2 (Rattus norvegicus), sequence (Q9R1A7 whole entry, looked up): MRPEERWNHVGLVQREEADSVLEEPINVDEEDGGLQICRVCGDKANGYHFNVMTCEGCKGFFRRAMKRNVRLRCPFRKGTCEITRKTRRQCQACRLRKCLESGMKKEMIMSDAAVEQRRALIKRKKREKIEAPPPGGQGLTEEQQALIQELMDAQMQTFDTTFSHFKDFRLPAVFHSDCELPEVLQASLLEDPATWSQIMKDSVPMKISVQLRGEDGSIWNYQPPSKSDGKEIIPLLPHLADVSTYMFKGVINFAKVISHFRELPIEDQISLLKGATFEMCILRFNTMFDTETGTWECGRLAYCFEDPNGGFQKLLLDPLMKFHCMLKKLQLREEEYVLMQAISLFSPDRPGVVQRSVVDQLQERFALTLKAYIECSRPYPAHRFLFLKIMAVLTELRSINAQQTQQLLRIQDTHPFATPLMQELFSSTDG

[13] = qHTS assay for small molecule activators of the human pregnane X receptor (PXR) signaling pathway (AID 720659; call rule not given here; further: 0% is about no effect)

CCCCOCCOCCSC#N
inactive: Potency [1] | Potency [2] | Potency [3] | activation [4] -0.297% | max response [5] 0.043% | Potency [6] | outcome [7] | Potency [8] | max response [9] -6.26% | max response [10] 5.15% | Potency [11] | max response [12] -2.98% | outcome [13]

N#CCc1ccccc1[N+](=O)[O-]
inactive: Potency [1] | Potency [2] | Potency [3] | activation [4] 4.16% | max response [5] -3.4% | Potency [6] | outcome [7] | Potency [8] | max response [9] 3.79% | max response [10] -6.51% | Potency [11] | max response [12] 8.31%

O=[N+]([O-])c1cccc(Cl)c1
inactive: Potency [1] | Potency [2] | Potency [3] | activation [4] 0.317% | max response [5] -3.34% | Potency [6] | outcome [7] | Potency [8] | max response [9] -6.97% | max response [10] -0.245% | Potency [11] | max response [12] 0.107% | outcome [13]

Cc1ccccc1C(N)=O
inactive: Potency [1] | Potency [2] | Potency [3] | activation [4] -0.0237% | max response [5] -0.838% | Potency [6] | outcome [7] | Potency [8] | max response [9] -2.23% | max response [10] 10.1% | Potency [11] | max response [12] -3.36% | outcome [13]

Cc1ccccc1C(=O)O
inactive: Potency [1] | Potency [2] | Potency [3] | activation [4] 0.336% | max response [5] -0.184% | Potency [6] | outcome [7] | Potency [8] | max response [9] 0.515% | max response [10] -7.38% | Potency [11] | max response [12] -1.94% | outcome [13]

CC(=O)OCc1ccco1
inactive: Potency [1] | Potency [2] | Potency [3] | activation [4] 1.48% | max response [5] -0.503% | Potency [6] | outcome [7] | Potency [8] | max response [9] -8.3% | Potency [11] | max response [12] -1.61% | outcome [13]

COc1ccc(N)c(C)c1
inactive: Potency [1] | Potency [2] | Potency [3] | activation [4] 1.75% | max response [5] -5.31% | Potency [6] | outcome [7] | Potency [8] | max response [9] -1.87% | max response [10] -3.7% | Potency [11] | max response [12] 7.59% | outcome [13]

O=C(O)c1ccccc1[N+](=O)[O-]
inactive: Potency [1] | Potency [2] | Potency [3] | activation [4] -1.41% | max response [5] -2.24% | Potency [6] | outcome [7] | Potency [8] | max response [9] -13.2% | max response [10] 3.94% | Potency [11] | max response [12] 0.256% | outcome [13]

CCN(C(=O)N(CC)c1ccccc1)c1ccccc1
inactive: Potency [1] | Potency [2] | Potency [3] | activation [4] -1.64% | max response [5] -4.39% | Potency [6] | outcome [7] | Potency [8] | max response [9] -10.4% | max response [10] -19.1% | Potency [11] | max response [12] -2.68%

C(=C/c1ccccc1)/c1ccccc1
inactive: Potency [1] | Potency [2] | Potency [3] | activation [4] 1.55% | max response [5] 5.49% | Potency [6] | outcome [7] | max response [9] 5.32% | max response [10] -10.3% | Potency [11] | max response [12] 0.267% | outcome [13]

OC(CCl)CCl
inactive: Potency [1] | Potency [2] | Potency [3] | activation [4] 0.26% | max response [5] -0.528% | Potency [6] | outcome [7] | Potency [8] | max response [9] 16.1% | max response [10] 5.53% | Potency [11] | max response [12] 0.333% | outcome [13]

COc1ccc(OC)cc1
inactive: Potency [1] | Potency [2] | Potency [3] | activation [4] 0.641% | max response [5] -4.92% | Potency [6] | outcome [7] | Potency [8] | max response [9] 4.82% | max response [10] -1.36% | Potency [11] | max response [12] 2.22% | outcome [13]

Cc1ccc(Br)cc1
inactive: Potency [1] | Potency [2] | Potency [3] | activation [4] 0.745% | max response [5] -0.752% | Potency [6] | outcome [7] | Potency [8] | max response [9] -9.09% | max response [10] -7.93% | Potency [11] | max response [12] 10.2% | outcome [13]

COC(=O)c1ccccc1
inactive: Potency [1] | Potency [2] | Potency [3] | activation [4] -0.388% | max response [5] -4.31% | Potency [6] | outcome [7] | Potency [8] | max response [9] 3.39% | max response [10] 2.22% | Potency [11] | max response [12] 0.652% | outcome [13]
